Assay outcomes as filed in PubChem.
Only some compounds are listed: those with a hit (about 3.5% of all), similar ones and a draw of the others.
GDH-TPI counter: GDH-TPI coupling enzyme inhibitors, primary screen, artefact control for M. tuberculosis FBA inhibitor project, biochemical, absorbance, full deck; inhibition, % at 4.8 µM; GDH-TPI coupled enzyme counterscreen, NADH absorbance; 360,000 tested, 1.2% active; in the data active = inhibition above about 30%;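 note: 0% = DMSO wells and 100% = wells lacking the enzyme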
UGM FP inh: M. tuberculosis UGM enzyme inhibitors, primary screen, biochemical, fluorescence polarization, single point | AID 504406, 2011 | 320,000 tested, 0.06% active | purified UGM, fluorescence polarization probe displacement | UDP-galactopyranose mutase (Mycobacterium tuberculosis (strain ATCC 25618 / H37Rv)), … | inhibition, % at 10 µM; in the data active = inhibition above about 10%, passing the limit was not always enough
Target sequence (P9WIQ1 whole entry, looked up): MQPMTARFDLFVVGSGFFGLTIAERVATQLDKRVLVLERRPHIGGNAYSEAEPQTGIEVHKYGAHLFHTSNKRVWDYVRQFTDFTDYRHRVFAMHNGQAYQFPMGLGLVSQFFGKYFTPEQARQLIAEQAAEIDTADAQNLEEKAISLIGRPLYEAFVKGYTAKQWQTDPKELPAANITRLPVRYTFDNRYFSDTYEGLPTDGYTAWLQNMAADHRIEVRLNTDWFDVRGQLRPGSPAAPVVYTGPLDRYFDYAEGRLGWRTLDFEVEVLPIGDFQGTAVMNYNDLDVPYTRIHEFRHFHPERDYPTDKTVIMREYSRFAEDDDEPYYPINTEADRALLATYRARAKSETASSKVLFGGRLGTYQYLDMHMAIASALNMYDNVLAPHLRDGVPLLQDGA
Rv3671c protease: Rv3671c serine protease inhibitors, primary screen, biochemical, fluorescence polarization, M. tuberculosis H37Rv | inhibition, % at 5.96 µM | 320,000 tested, 0.048% active | AID 2606, 2010;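 note: extracellular domain of Rv3671c used as enzyme; 0% = enzyme with DMSO and 100% = no enzyme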
Mtb betalactam: beta-lactam sensitization of Mtb H37Rv, H37Rv. AID 434955, 2010. M. tuberculosis H37Rv growth with meropenem, percent inhibition. 330,000 tested, 0.27% active. inhibition, % at 25 µM; call rule not given here;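 note: growth measured after seven days incubation then overnight dye step; 0% = bacteria only wells and 100% = bacteria with antibiotic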
Mtb FBA inh: Mtb FBA enzyme inhibitors, primary screen, biochemical, fluorescence, strain H37Rv. 360,000 tested, 2.3% active. Fructose-bisphosphate aldolase (Mycobacterium tuberculosis (strain ATCC 25618 / H37Rv)), …. inhibition, % at 1 µM. purified M. tuberculosis FBA, fluorescence read-out; in the data active = inhibition above about 27%;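 note: 0% = vehicle and 100% = reference inhibitor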
Rv3671c cf: Rv3671c serine protease inhibitors, retest, confirmation, biochemical, fluorescence polarization, M. tuberculosis H37Rv | shares compounds with Rv3671c protease | 140 tested, 40% active | inhibition, % at 5.96 µM
DNA intercalat: DNA intercalation detected by acridine orange polarization counter-screen | AC50, µM | 35 tested, 60% active | AID 463198 | shares compounds with UGM FP inh | acridine orange-DNA binding, fluorescence polarization;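 active = fitted AC50 no greater than ten times the top concentration tested, cut at about 17 µM in these data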
An asterisk follows results filed as active; ? = inconclusive; nt = no result shown; + = active, no number. Cut-off read from the data, not from the text of the source, unless noted: active = inhibition above about 38%; inactive = the rest.

SMILES	GDH-TPI counter	UGM FP inh	Rv3671c protease	Mtb betalactam	Mtb FBA inh	Rv3671c cf	others
COc1cnc(NS(=O)(=O)c2ccc(N)cc2)nc1	11	-3	85*	-1	6	-6
NC(=O)c1cccc(-c2ccnc3c2CC(C(=O)Nc2cccc(C(F)(F)F)c2)O3)c1 (configuration not stated)	-3	nt	nt	nt	-1	nt
Cc1cccn2c(=O)c(/C=C(\C#N)C(=O)NC3CCS(=O)(=O)C3)c(Oc3ccccc3Cl)nc12 (configuration not stated)	7	0	-3	4	18	nt
COc1ccc2ccccc2c1C(O)c1nccn1C (configuration not stated)	1	39*	13	-2	6	nt	DNA intercalat=>35
CCNc1c2c3c(cccc3n(C)c1=O)C(=O)c1ccccc1-2	nt	22*	60*	89	nt	53*
CCOc1cccc2sc(N(CCN(C)C)C(=O)/C=C/c3cccs3)nc12	4	-3	-8	100	-6	nt
COc1cccc(C(=O)OCC(=O)NCc2ccc3c(c2)OCO3)c1OC	10	10*	0	-11	3	nt
CC(=O)c1ccc(S(=O)(=O)Nc2cccc(-c3ccc4nncn4n3)c2)cc1	9	-1	56*	-13	1	11
CC(C)Cn1c(N)c(C(=O)COC(=O)c2ccc(O)cc2)c(=O)n(C)c1=O	-1	-4	60*	0	2	-13
Cc1cc(C)cc(NS(=O)(=O)c2ccc3c(c2)C(C)(C)C(=O)N3C)c1	11	1	3	?	6	nt	DNA intercalat=>35
Cc1cccc(N2C(=O)c3cccc4c(N(C)CCO)ccc(c34)C2=O)c1	-6	3	9	-1	0	nt	DNA intercalat=>35
CN1CC[C@]2(CCN3CCc4c(oc5ccccc45)[C@@H]3C2)N(C)C1=O	-9	3	0	-3	0	nt
O=C(O)c1cccc2c1NC(C(=O)O)C1CC(Sc3ccccc3[N+](=O)[O-])C(Cl)C21 (configuration not stated)	12	-1	50*	-6	-14	24
Cc1c(OCC(=O)NCC(O)c2ccccc2)ccc2c(-c3ccccc3)cc(=O)oc12 (configuration not stated)	14	0	-6	1	2	nt
COC(=O)COc1ccc2cc(-c3ccccc3)c(=O)oc2c1	38*	-1	2	100	+	nt
CN(C)CCNC(=O)c1cc2c(s1)-c1ccccc1OC2	32*	1	-4	3	+	nt
Nc1cc(C(=O)O)c(N)c2c1C(=O)c1ccccc1C2=O	9	3	61*	15	-3	52*
Cn1c(O)c(/C=N/c2ncccn2)c(=O)n(C)c1=O	32*	-1	-7	nt	4	nt
CCOc1cc(/C=N/Nc2nc3ccccc3[nH]2)cc(Br)c1OCC(=O)N(C)C	34*	0	11	9	3	nt
O=C(NC1CC1)c1cc2ccccc2o1	-4	-4	1	-9	3	nt
COc1ccc(C2CC(c3ccccc3O)=NN2c2ccccc2)cc1 (configuration not stated)	6	2	3	-5	4	nt
CC(=O)Nc1ccc(S(=O)(=O)C(C#N)c2nc3ccccc3nc2NCCCO)cc1 (configuration not stated)	24	1	-12	-4	+	nt
O=C(N/N=C/c1cccnc1)c1cccc(NC(=O)c2cccc(Br)c2)c1	-1	-1	61*	-1	-2	-125
COC(=O)c1cc(=O)n2c(sc3ccccc32)c1C#N	2	0	1	-8	24	nt
CC(C(=O)NCCc1ccccc1)N1c2cccc3cccc(c23)S1(=O)=O (configuration not stated)	5	-2	4	5	7	nt
SMILES	GDH-TPI counter	UGM FP inh	Rv3671c protease	Mtb betalactam	Mtb FBA inh	Rv3671c cf	others
Cn1c(=O)c(NCCc2ccccc2)c2c3c(cccc31)C(=O)c1ccccc1-2	11	44*	+	91	-7	+
CCCCCCCCCCCCCCCC[n+]1ccc(/C=N/O)cc1	-5	-2	59*	68	-3	72*	DNA intercalat=>35
CCN(CC)c1ccc2cc(C(C)=O)c(=O)oc2c1	4	-2	7	14	-38	nt
CNc1cnc(-c2ccc(O)c(OC)c2)cn1	2	nt	nt	nt	2	nt
Cc1oc(-c2ccc(-c3ccccc3)cc2)nc1CN(CCO)C(C)C	-14	1	0	1	5	nt
Cc1ccc(-c2ccccc2NC(=O)CS(=O)CC(=O)Nc2ccc(C)c(Cl)c2)o1 (configuration not stated)	-2	-5	78*	1	-2	-7
O=c1ccc2c(-c3ccccc3)c3ccc(O)cc3oc-2c1	16	41*	19	-2	2	nt	DNA intercalat=0.55*
NCCCC[C@H]1CNC(=O)C(=O)N1CCc1cccc2ccccc12	5	1	-5	7	1	nt
CC1(C(=O)NS(=O)(=O)c2ccccc2Cl)CCN1C(=O)CCc1ccccc1 (configuration not stated)	5	nt	nt	nt	4	nt
CCCCNc1c2c3c(cccc3n(C)c1=O)C(=O)c1ccccc1-2	2	28*	43*	32	-20	57*
CC(=O)c1ccc(-c2ccc(C(=O)NC3CC(C)(C)NC(C)(C)C3)o2)cc1	44*	-1	3	-14	180*	nt
CSC[C@@H]1NC(=S)N(c2ccc(C)cc2)C1=O	8	1	91*	23	1	83*
COc1ccc2c3c(cccc13)C(=O)CC2	9	79*	nt	5	-3	nt	DNA intercalat=>35
CCOC(=O)c1ccc(NC(=O)CC2S/C(=N/N=C3/NC(=O)CS3)NC2=O)cc1 (configuration not stated)	7	0	2	1	0	nt
O=C(N/N=C/c1cc(Br)ccc1O)c1ccncc1	11	-4	41*	100	0	9
CCOC(=O)N1CCN(c2cc(NCCC(=O)O)c3c4c(onc24)-c2ccccc2C3=O)CC1	7	-30	-30	13	-2	nt	DNA intercalat=>35
CS(=O)(=O)c1ccc(-c2cccc(NC(=O)c3ccco3)c2)nn1	-3	1	-7	-10	1	nt
O=[N+]([O-])c1ccccc1-c1ccc(/C=N/n2cnnc2)o1	27	-1	4	-2	-3	nt
COc1ccc(/C=C(\NC(=O)c2ccccc2)C(=O)N/N=C/c2sccc2C)cc1	40*	-1	-1	4	2	nt
CC(c1cccs1)N(C)Cc1nc(CCc2ccccc2)no1 (configuration not stated)	0	1	-2	5	-1	nt
Cc1ccc(/C=C2\SC(N3CCCC3)=NC2=O)cc1	nt	-3	2	100	nt	nt
